# Test results: publication PMC4242493, “Sequence specificity incompletely defines the genome-wide occupancy of Myc”
# Whole data set: some 33,000 sequences, median “normalized occupancy” near 0.075, cut for the highest 2% near 0.095. The sample as a whole holds a higher share of the highest values than the screen did.
# Target: MaxL homodimer (Homo sapiens, UniProt P61244 1-160)
# Experiment: universal protein-binding microarray (PBM); PBS-based mixture, 10 nM His-tagged protein dimer, 2% milk, 200 ng/uL BSA, 50 ng/uL salmon testes DNA, 0.02% TX-100; detection with Alexa 488 anti-His antibody;; high values mean tight binding
# Conditions: protein: recombinant; tags: C-terminal His-tag (pET21a); chain copies: 2; dsDNA, one strand shown
# Outline: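 Binding occupancy is a fluorescence intensity normalised to the intensity of the highest-ranked sequence word. Those intensities came from 8-mers on Agilent 4 x 44 K 'all 10-mer' universal arrays incubated with 10 nM His-tagged protein dimer. Bound protein was detected with 10 ng/μL fluorophore-conjugated anti-His antibody before scanning on a GenePix 4400A.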
# Chain of MaxL homodimer (P61244 whole entry): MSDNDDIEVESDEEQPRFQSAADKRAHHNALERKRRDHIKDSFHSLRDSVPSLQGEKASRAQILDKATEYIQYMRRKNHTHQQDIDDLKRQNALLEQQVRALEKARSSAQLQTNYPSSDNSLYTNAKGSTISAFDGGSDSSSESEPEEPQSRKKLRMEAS
row,Sequence,binding signal
1,CATGCGAG,0.0975 normalized occupancy
2,CGGCATAC,0.0757 normalized occupancy
3,AGCATATC,0.0822 normalized occupancy
4,AATGCGAC,0.0782 normalized occupancy
5,AATGGTAC,0.0764 normalized occupancy
6,CATTCAGC,0.0725 normalized occupancy
7,AATTAATC,0.0741 normalized occupancy
8,TACTACGA,0.0764 normalized occupancy
9,GCATGGCA,0.102 normalized occupancy
10,CATGCTCG,0.106 normalized occupancy
11,GACATGGA,0.0844 normalized occupancy
12,CGCACGAG,0.107 normalized occupancy
13,CATGGTCG,0.0925 normalized occupancy
14,AAGATCTT,0.0757 normalized occupancy
15,CGACATTC,0.0758 normalized occupancy
16,AAGTGGAT,0.0727 normalized occupancy
17,CGTTTAGA,0.0747 normalized occupancy
18,CATCACGA,0.0811 normalized occupancy
19,AGCGTGTC,0.0932 normalized occupancy
20,CAGCATGC,0.126 normalized occupancy
21,AAGCGTGG,0.121 normalized occupancy
22,CCCATGGG,0.0962 normalized occupancy
23,TATGCATA,0.0811 normalized occupancy
24,GAGGAAGA,0.075 normalized occupancy
25,CGGCATCC,0.078 normalized occupancy

row,Sequence,binding signal
1,ACCATATA,0.0814 normalized occupancy
2,AGACATTG,0.0768 normalized occupancy
3,ATAACACG,0.0958 normalized occupancy
4,CGTGGTAA,0.096 normalized occupancy
5,ACATCGTG,0.0998 normalized occupancy
6,GCACGTAC,0.0883 normalized occupancy
7,AATGCTGC,0.0788 normalized occupancy
8,ACCTCGAG,0.0843 normalized occupancy
9,CCGCGTGA,0.142 normalized occupancy
10,ATGTGATC,0.0964 normalized occupancy
11,CACGAGGA,0.137 normalized occupancy
12,AGTAGTAA,0.0731 normalized occupancy
13,CACGCTGG,0.113 normalized occupancy
14,CTACCCCA,0.0788 normalized occupancy
15,GCAGCACA,0.0778 normalized occupancy
16,AGCATACA,0.087 normalized occupancy
17,CCGTGGAG,0.0796 normalized occupancy
18,AATGAACC,0.0718 normalized occupancy
19,AACGCGAG,0.0764 normalized occupancy
20,CAGGTGTC,0.0839 normalized occupancy
21,GCCATGAC,0.0739 normalized occupancy
22,CTATAGGA,0.0753 normalized occupancy
23,AAACGCCT,0.073 normalized occupancy
24,ACAACCGA,0.0733 normalized occupancy
25,AAGCACGT,0.102 normalized occupancy

row,Sequence,binding signal
1,GCATGAGA,0.0947 normalized occupancy
2,ACACGTCT,0.0781 normalized occupancy
3,AACCACTA,0.0774 normalized occupancy
4,AACGTTCA,0.0836 normalized occupancy
5,AGGTGACC,0.0766 normalized occupancy
6,CTACCCGA,0.0741 normalized occupancy
7,AGGTGATC,0.0832 normalized occupancy
8,AAGGTTTA,0.0757 normalized occupancy
9,GCATGGTA,0.106 normalized occupancy
10,ATGCGCGA,0.0781 normalized occupancy
11,CATCCACG,0.108 normalized occupancy
12,CACGCGGA,0.15 normalized occupancy
13,AACGTGAC,0.109 normalized occupancy
14,CTCATGCC,0.0954 normalized occupancy
15,CACGTACC,0.0843 normalized occupancy
16,CCACGCTC,0.0965 normalized occupancy
17,GTAGGCTA,0.0748 normalized occupancy
18,GCATGCGC,0.121 normalized occupancy
19,GACGCGTA,0.0737 normalized occupancy
20,AGACCTTA,0.0772 normalized occupancy
21,ACCCACAT,0.0932 normalized occupancy
22,GACAAGAA,0.0761 normalized occupancy
23,TAACCACA,0.0809 normalized occupancy
24,GCCATCAC,0.0781 normalized occupancy
25,CTAAGAAA,0.0728 normalized occupancy

row,Sequence,binding signal
1,GTGCTGGA,0.0813 normalized occupancy
2,TCGTGCAA,0.0766 normalized occupancy
3,ACCATATG,0.118 normalized occupancy
4,ACATCGTC,0.0753 normalized occupancy
5,AATGCATG,0.1 normalized occupancy
6,GAAAATCA,0.0778 normalized occupancy
7,ATGGAGAA,0.0775 normalized occupancy
8,AGGGGTCG,0.0779 normalized occupancy
9,GCGCGCGC,0.0821 normalized occupancy
10,CATGGCAG,0.0887 normalized occupancy
11,CTAATGTC,0.0828 normalized occupancy
12,ACGCCGAA,0.0725 normalized occupancy
13,AACGCTAC,0.0825 normalized occupancy
14,CCGTGGCC,0.0738 normalized occupancy
15,GGTGCAAA,0.0755 normalized occupancy
16,GCCACAGC,0.0723 normalized occupancy
17,CCGTGGAA,0.0755 normalized occupancy
18,CACGAGTG,0.0961 normalized occupancy
19,GCACGCCC,0.0848 normalized occupancy
20,CACACATG,0.136 normalized occupancy
21,ACATGTTG,0.11 normalized occupancy
22,GTCGCTGA,0.0755 normalized occupancy
23,GTAACACA,0.0828 normalized occupancy
24,CAACGCGG,0.0764 normalized occupancy
25,AGGCAGTA,0.0728 normalized occupancy

row,Sequence,binding signal
1,CAAGTGGG,0.0807 normalized occupancy
2,ACAACTAA,0.0755 normalized occupancy
3,ACACGCTA,0.0915 normalized occupancy
4,ATGTGGGG,0.0878 normalized occupancy
5,CATGGGAC,0.0894 normalized occupancy
6,CATGAGTA,0.0969 normalized occupancy
7,ACCATGCG,0.136 normalized occupancy
8,CTATGGGC,0.0769 normalized occupancy
9,AATTACAG,0.0778 normalized occupancy
10,AACCCCTC,0.0767 normalized occupancy
11,AGAACGTG,0.1 normalized occupancy
12,CTCTATGA,0.0732 normalized occupancy
13,GATGTCCA,0.0757 normalized occupancy
14,GTGCATGA,0.0961 normalized occupancy
15,ATACATGG,0.0876 normalized occupancy
16,CTTTCTGC,0.0723 normalized occupancy
17,CCACACCA,0.0899 normalized occupancy
18,GCTTAGAC,0.0762 normalized occupancy
19,CATGCGCC,0.111 normalized occupancy
20,CAGCATAA,0.0808 normalized occupancy
21,CTCGATAC,0.0749 normalized occupancy
22,ATGTGGTG,0.0894 normalized occupancy
23,ACACGACT,0.0807 normalized occupancy
24,ACTGGCCT,0.073 normalized occupancy
25,ATCCCACG,0.093 normalized occupancy

row,Sequence,binding signal
1,ATCACATC,0.0862 normalized occupancy
2,CGGGGGCA,0.0747 normalized occupancy
3,CATGTGAG,0.128 normalized occupancy
4,ATAAGCTG,0.0801 normalized occupancy
5,ATAATACC,0.08 normalized occupancy
6,GGTCTGTA,0.0752 normalized occupancy
7,CACGCATA,0.0976 normalized occupancy
8,GCGTGTTA,0.101 normalized occupancy
9,CAGTAGAA,0.0771 normalized occupancy
10,CGCACGCC,0.0878 normalized occupancy
11,CACGTGAG,0.245 normalized occupancy
12,GAAGTTAC,0.0721 normalized occupancy
13,AGCGTTAC,0.0823 normalized occupancy
14,GCACGAGA,0.098 normalized occupancy
15,GCACACGC,0.1 normalized occupancy
16,AGAGTTTG,0.073 normalized occupancy
17,CATGTGCC,0.149 normalized occupancy
18,GTTGAGAA,0.076 normalized occupancy
19,AACATGTC,0.087 normalized occupancy
20,CATAGGGG,0.085 normalized occupancy
21,GGCGTGCA,0.0978 normalized occupancy
22,CCATGCCG,0.1 normalized occupancy
23,CTCCAGTA,0.0743 normalized occupancy
24,ACGTGGTC,0.106 normalized occupancy
25,CATGGCTC,0.09 normalized occupancy

row,Sequence,binding signal
1,ACGTGGCG,0.107 normalized occupancy
2,ATGGCATA,0.085 normalized occupancy
3,CCTGCTAC,0.0758 normalized occupancy
4,CCTTCAGA,0.0732 normalized occupancy
5,ATCATTCG,0.0804 normalized occupancy
6,TAGAACAA,0.0771 normalized occupancy
7,CGAATTCC,0.0757 normalized occupancy
8,CTGGGGAA,0.0741 normalized occupancy
9,ACCATGCT,0.123 normalized occupancy
10,CACATTGC,0.0923 normalized occupancy
11,GCAAGCCA,0.0722 normalized occupancy
12,ATGCATTC,0.0908 normalized occupancy
13,CCTGCATC,0.0807 normalized occupancy
14,ACATGTTA,0.0993 normalized occupancy
15,CACGCAGC,0.085 normalized occupancy
16,GAATGTAC,0.0769 normalized occupancy
17,GATCATCC,0.0784 normalized occupancy
18,AAAGAGCA,0.0761 normalized occupancy
19,GAGCATCA,0.0734 normalized occupancy
20,ACCACGGT,0.0803 normalized occupancy
21,AATCGGGA,0.0782 normalized occupancy
22,AAGTGTTC,0.0784 normalized occupancy
23,CCCTCGAA,0.0795 normalized occupancy
24,GATGGAAC,0.0776 normalized occupancy
25,ACACCTGG,0.0881 normalized occupancy

row,Sequence,binding signal
1,GGTCGGAC,0.0772 normalized occupancy
2,ATGGCACA,0.0786 normalized occupancy
3,ATGTGACA,0.0901 normalized occupancy
4,ATATGCTG,0.0875 normalized occupancy
5,CTGTGCAC,0.0869 normalized occupancy
6,ATGTCTCG,0.0802 normalized occupancy
7,AACAATAC,0.076 normalized occupancy
8,CAACATTA,0.0824 normalized occupancy
9,CTACGCGC,0.0727 normalized occupancy
10,CATGTACC,0.0843 normalized occupancy
11,CGTATGCC,0.0784 normalized occupancy
12,AAATGGGG,0.0777 normalized occupancy
13,AACGCGCG,0.0803 normalized occupancy
14,ATCATATG,0.0972 normalized occupancy
15,ATGTACGA,0.0873 normalized occupancy
16,CCATGATC,0.0848 normalized occupancy
17,CCACGCTA,0.0973 normalized occupancy
18,CCCATCTA,0.0745 normalized occupancy
19,ACCATGAC,0.0839 normalized occupancy
20,ATAATGCC,0.0813 normalized occupancy
21,GGCCACTA,0.0777 normalized occupancy
22,ATGATAAG,0.0844 normalized occupancy
23,ACAGGTGC,0.0832 normalized occupancy
24,AGAATGGC,0.0756 normalized occupancy
25,AGCTATAA,0.0785 normalized occupancy

row,Sequence,binding signal
1,AAGTGCAG,0.0763 normalized occupancy
2,CTACATGC,0.089 normalized occupancy
3,CCACACAA,0.0772 normalized occupancy
4,CATCACCC,0.0788 normalized occupancy
5,ACTAGTCA,0.0755 normalized occupancy
6,GGACGTGA,0.0764 normalized occupancy
7,AACCACGC,0.0983 normalized occupancy
8,GAGTGGCC,0.073 normalized occupancy
9,CCCACAGC,0.0741 normalized occupancy
10,CAGTCAGG,0.0732 normalized occupancy
11,ACCGTGTC,0.072 normalized occupancy
12,CATGGTAC,0.0998 normalized occupancy
13,AACACGGA,0.0756 normalized occupancy
14,AGTTTACA,0.0773 normalized occupancy
15,CGTGCTGA,0.095 normalized occupancy
16,GCAATCTA,0.0722 normalized occupancy
17,ATAACGTA,0.0784 normalized occupancy
18,AGCATTGA,0.0777 normalized occupancy
19,AGCACGAA,0.0827 normalized occupancy
